Compounds with a hit are over-represented: about 2.5% of the library has one in this group of screens.
Pol kappa inh: qHTS for Inhibitors of Polymerase Kappa; purified Pol kappa, fluorescent DNA synthesis assay, 10 min; hit rate 0.53% among 400,000; DNA polymerase kappa (Homo sapiens), Q9UBT6; Potency, µM (series often up to 107 µM), without a hit: at the highest dose activity, negative = inhibition, hits mostly inhibitors; AID 588579, 2011; also: % is scaled to controls: 0 for no effect and ±100 for the full control effect
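Kinetic fluorescence readout at 0 and 10 min followed reaction start with substrate at 50 nM final. Beforehand, enzyme (10 nM Pol kappa) stood 15 min with compound at room temperature; buffer-only wells were negative controls.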
WRN helicase inh: qHTS for Inhibitors of WRN Helicase. Bifunctional 3'-5' exonuclease/ATP-dependent helicase WRN (Homo sapiens), Q14191. WRN helicase unwinding, fluorescent forked duplex, kinetic. Potency, µM (top dose mostly 114 µM), for the others: at the highest dose activity change, negative = inhibition, hits mostly inhibitors. hit rate 0.46% among 360,000. AID 651768, 2012; also: % is scaled to controls: 0 for no effect and ±100 for the full control effect; nearly all actives have a fitted effect of over 55% in size
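WRN at 20 nM final was preincubated with compound for 15 min at room temperature; reaction started with 100 nM forked duplex oligonucleotide carrying fluorophore and quencher plus 2 mM ATP (final). Unwinding followed kinetically by red fluorescence (ex 525/em 598 nm).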
L3MBTL1 inh: qHTS Assay for the Inhibitors of L3MBTL1; AlphaScreen L3MBTL1–H3K9me1 peptide binding; Potency, µM (highest dose often 57.1 µM), without a hit: at the top dose activity, negative = inhibition, usual class: inhibitors; Lethal(3)malignant brain tumor-like protein 1 (Homo sapiens), Q9Y468; hit rate 0.66% among 230,000; also: % is scaled to controls: 0 for no effect and ±100 for the full control effect; nearly all actives have a fitted effect of over 60% in size
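AlphaScreen assay: L3MBTL1 (50 nM final) was preincubated 30 min at room temperature with biotinylated H3(1-15)K9me1 peptide (75 nM final), then 30 min with library compounds; streptavidin donor and nickel chelate acceptor beads (10 ug/mL final) added, 30 min dark.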
POLI inh: qHTS for Inhibitors of Polymerase Iota | DNA polymerase iota (Homo sapiens), Q9UNA4 | hit rate 1% among 390,000 | Potency, µM (highest dose often 115 µM), without a hit: top-dose activity, negative = inhibition, actives largely listed as inhibitors | AID 588590, 2011 | Pol iota fluorescent replication assay, 10 min
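Pol iota at 10 nM preincubated 15 min with compounds at room temperature; reaction started with fluorescent substrate, 50 nM final. Fluorescence read kinetically at 0 and 10 min; buffer-only wells as negative control.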
Pol eta inh: qHTS for Inhibitors of Polymerase Eta; DNA polymerase eta (Homo sapiens), Q9Y253; recombinant Pol eta, fluorescent DNA replication assay; Potency, µM (doses to about 114 µM), without a hit: top-dose activity change, negative = inhibition, most hits filed as inhibitors; hit rate 1.2% among 390,000; AID 588591, 2011; also: % is scaled to controls: 0 for no effect and ±100 for the full control effect
Target sequence (Q9Y253 whole entry, looked up): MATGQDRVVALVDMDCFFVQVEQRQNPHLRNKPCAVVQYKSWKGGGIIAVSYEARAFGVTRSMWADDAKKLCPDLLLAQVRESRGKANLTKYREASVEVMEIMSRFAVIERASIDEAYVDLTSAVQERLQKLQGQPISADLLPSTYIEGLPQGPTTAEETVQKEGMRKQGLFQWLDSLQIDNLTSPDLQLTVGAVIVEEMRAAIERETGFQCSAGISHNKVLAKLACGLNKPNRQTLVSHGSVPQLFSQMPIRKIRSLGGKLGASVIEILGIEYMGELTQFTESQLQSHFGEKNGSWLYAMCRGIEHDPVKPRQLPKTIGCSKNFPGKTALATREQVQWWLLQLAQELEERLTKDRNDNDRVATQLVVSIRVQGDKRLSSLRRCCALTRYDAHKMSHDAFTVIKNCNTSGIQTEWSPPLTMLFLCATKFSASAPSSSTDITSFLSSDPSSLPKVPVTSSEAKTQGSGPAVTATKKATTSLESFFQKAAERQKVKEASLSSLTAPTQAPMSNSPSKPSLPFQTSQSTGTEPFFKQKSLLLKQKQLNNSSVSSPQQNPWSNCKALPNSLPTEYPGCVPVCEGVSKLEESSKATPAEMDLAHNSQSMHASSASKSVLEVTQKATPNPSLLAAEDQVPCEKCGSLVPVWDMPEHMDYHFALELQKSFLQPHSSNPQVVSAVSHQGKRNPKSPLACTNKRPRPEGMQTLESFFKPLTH
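Pol eta at 10 nM preincubated with compounds 15 min at room temperature; reaction started with fluorescent substrate (50 nM final) and read kinetically at 0 and 10 min.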
Pol beta inh: qHTS Assay for Inhibitors of DNA Polymerase Beta. Pol beta primer extension/strand displacement, fluorescence kinetic. Potency, µM (highest dose often 114 µM), for inactives: at the highest dose activity change, negative = inhibition, actives largely listed as inhibitors. hit rate 1.3% among 340,000; also: % is scaled to controls: 0 for no effect and ±100 for the full control effect
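Homogeneous kinetic assay of primer extension and strand displacement by 10 nM Pol beta, preincubated 15 min at room temperature with compound before 50 nM substrate (final) was added. Read at 0 and 10 min; four-parameter Hill fit.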
An asterisk follows results filed as active; [ ] = dose if it differs, or a comment. Calls follow the shape of the dose curve; as a rule, active = well fitted curve in the direction sought with a large enough effect; inconclusive = small, poorly fitted or top-dose-only effect, or another doubt; inactive = no such curve, though single readings can be large; an effect the other way counts as inactive or inconclusive. Potency is read from the fitted curve at half-maximal effect.

What do the screens show for `Cc1cc(C)c(C(=O)COC(=O)Cn2cnnn2)cc1C`?
Pol kappa inh: -5.5%; WRN helicase inh: -5.3%; L3MBTL1 inh: -4.4%; POLI inh: 13.9%; Pol eta inh: 2.8%; Pol beta inh: 17.1%

What do the screens show for `Cc1nnc(SCC(=O)NNC(=O)c2ccco2)s1`?
Pol kappa inh: 12.7%; WRN helicase inh: 0.2%; L3MBTL1 inh: 5.0%; POLI inh: 19.9%; Pol eta inh: -9.6%

Results for CC(C)(C)c1nnc2sc(SC/C(O)=C(\C#N)c3nc4ccccc4[nH]3)nn2c1=O ?
Pol kappa inh: -16.6%; WRN helicase inh: inconclusive; L3MBTL1 inh: -10.9%; POLI inh: -25.6%; Pol eta inh: 20µM*; Pol beta inh: -20.9%

Results for Cc1nc2sccc2c(=O)n1N ?
Pol kappa inh: -1.5%; WRN helicase inh: -2.2%; POLI inh: 13.1%; Pol eta inh: -7.6%; Pol beta inh: 30.0%

Results for COC(=O)c1ccccc1NC(=O)c1cc2nc(-c3ccc(OC)cc3)cc(C(F)(F)F)n2n1 ?
Pol kappa inh: -9.3%; POLI inh: -2.4%; Pol eta inh: 0.4%; Pol beta inh: 40.0%

Results for CCC(C(=O)O)n1c(C(F)(F)F)nc2ccccc21 (stereo not drawn) ?
Pol kappa inh: 1.0%; WRN helicase inh: 8.0%; L3MBTL1 inh: 0.5%[11.4 µM]; POLI inh: 11.3%; Pol eta inh: -7.4%; Pol beta inh: 3.8%

Results for CCOc1ccc2nc3cc(N=Nc4ccc(N)nc4N)ccc3c(N)c2c1 ?
Pol kappa inh: inconclusive; WRN helicase inh: inconclusive; POLI inh: inconclusive; Pol eta inh: 44.7µM*

How did CCN(C[C@H]1N[C@@](CC)(C(=O)OC)[C@H]2C(=O)N(Cc3ccccc3)C(=O)[C@@H]12)C(=O)COc1ccccc1 do in these assays?
Pol kappa inh: 21.4%; WRN helicase inh: -0.7%; L3MBTL1 inh: 4.3%; POLI inh: 33.3%; Pol eta inh: -8.8%

What do the screens show for `Cc1ccc(NC(=O)c2ccc(Cl)c(N3C(=O)C=CC3=O)c2)cc1`?
Pol kappa inh: -9.5%; WRN helicase inh: 50.1µM*; L3MBTL1 inh: -1.1%; POLI inh: 2.4%; Pol eta inh: -2.6%; Pol beta inh: 1.0%

How did O=C(CCN1CCN(c2ccccc2)CC1)N/N=C/c1ccc([N+](=O)[O-])o1 do in these assays?
Pol kappa inh: -7.3%; WRN helicase inh: -9.8%; L3MBTL1 inh: -1.7%; POLI inh: inconclusive; Pol eta inh: inconclusive; Pol beta inh: 70.8µM*

Results for O=C1CSC(=S)N1Nc1ccccc1 ?
Pol kappa inh: -6.0%; WRN helicase inh: inconclusive; POLI inh: 31.6µM*; Pol eta inh: -9.4%

How did CCn1c(SCC(=O)Nc2cc(OC)ccc2OC)nc2c(c1=O)SCC2 do in these assays?
Pol kappa inh: -4.1%; WRN helicase inh: inconclusive; POLI inh: -1.4%; Pol eta inh: -8.1%; Pol beta inh: 22.4µM*

How did Nc1sc2c([n+]1CCCS(=O)(=O)[O-])CCCC2 do in these assays?
Pol kappa inh: -20.3%; WRN helicase inh: -3.1%; L3MBTL1 inh: -5.4%; POLI inh: 18.6%; Pol eta inh: 0.8%; Pol beta inh: 7.6%

What do the screens show for `COc1cc(/C=C2\SC(=O)N(c3ccc(Cl)cc3)C2=O)cc([N+](=O)[O-])c1O`?
Pol kappa inh: inconclusive; WRN helicase inh: inconclusive; L3MBTL1 inh: inconclusive; POLI inh: 6.31µM*; Pol eta inh: -14.6%; Pol beta inh: 56.2µM*

Results for Cc1cc2sc3ccccc3c(=O)c2c(C)c1O ?
Pol kappa inh: -11.8%; WRN helicase inh: -12.2%; L3MBTL1 inh: -11.8%; POLI inh: inconclusive; Pol eta inh: -16.7%; Pol beta inh: 50.1µM*

Screening data: PubChem BioAssay, National Center for Advancing Translational Sciences (NCATS)
